Only some compounds are listed: those with a hit (about 2.2% of all), similar ones and a draw of the others.
A549 tox: Nrf2 qHTS screen for inhibitors: counterscreen for cytotoxicity; Potency, µM (doses to about 46 µM), without a hit: at the top dose activity change, negative = cytotoxicity, usual class: inhibitors; A549 ARE-Fluc cells, CellTiter-Fluor viability, 18-24 h; actives 0.16% (n = 390,000); note: % is set by controls: 0 for no effect and ±100 for the full control effect
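A549 ARE-Fluc cells in 5% FBS OPTI-MEM, 5000 cells/well, rested 2 h then exposed to compounds in concentration-response for 18-24 h at 37 °C. Viability by CellTiter-Fluor fluorescence (Ex 405/Em 525) after 30 min; luciferase luminescence (BugLite, 15 min, RT) read afterwards.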
Pin1 inh: qHTS Assay to Find Inhibitors of Pin1; Peptidyl-prolyl cis-trans isomerase NIMA-interacting 1 (Homo sapiens), Q13526; Pin1 FP peptide displacement, HiFluor488, 10 min; Potency, µM (highest dose often 115 µM), without a hit: top-dose activity, negative = inhibition, most hits filed as inhibitors; actives 0.009% (n = 390,000); AID 504891, 2011; active = well fitted inhibition curve with a large enough effect in the polarisation, with a control signal flat, not every such curve was filed as active; inconclusive = small, poorly fitted or top-dose-only effect, or effect the other way, or a change in a side signal; inactive = no such curve, though single readings can be large or run the other way; the % refers to the polarisation; note: % is set by controls: 0 for no effect and ±100 for the full control effect
Target sequence (Q13526 whole entry, looked up): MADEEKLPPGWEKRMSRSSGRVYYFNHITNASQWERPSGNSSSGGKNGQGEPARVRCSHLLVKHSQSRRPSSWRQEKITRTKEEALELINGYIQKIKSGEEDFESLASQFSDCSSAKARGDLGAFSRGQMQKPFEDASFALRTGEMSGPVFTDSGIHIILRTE
Nrf2 block: Nrf2 qHTS screen for inhibitors | A549 ARE-Fluc reporter, luciferase luminescence, 18-24 h | Potency, µM (titrated, usually from 46 µM), for the others: at the highest dose activity change, negative = inhibition, actives largely listed as inhibitors | actives 2.1% (n = 360,000) | AID 504444, 2011; note: % is set by controls: 0 for no effect and ±100 for the full control effect; nearly all actives have a fitted effect of over 60% in size
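Cells were seeded and rested 2 h, then exposed to compounds for 18-24 h. CellTiter-Fluor was read first as a viability measure. BugLite was added 15 min before the final luminescent read of ARE-luciferase activity in A549 cells.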
Nrf2 ARE act: qHTS of Nrf2 Activators | AREc32 ARE-luciferase reporter (MCF7-derived line), luminescence, 24 h | Potency, µM (top dose mostly 46.1 µM), for the others: at the top dose activation, most hits filed as activators | actives 0.31% (n = 410,000) | AID 624171, 2012; note: % of control where 0% means no effect; nearly all actives have a fitted effect of over 65% in size
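Cells of the AREc32 ARE-luciferase line are plated in OPTI-MEM containing 5% FBS and left overnight at 37 deg C. Compounds are pinned in, incubation continues 24 hr, and firefly luciferase signal is then measured.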
The depositor's hits bear a star; ? = inconclusive; . = no result given; [ ] = another dose, or the depositor's remark. Unless noted, calls come from the whole dose curve; as a rule, active = well fitted curve in the direction sought with a large enough effect; inconclusive = small, poorly fitted or top-dose-only effect, or another doubt; inactive = no such curve, though single readings can be large; an effect the other way counts as inactive or inconclusive. Potency is the fitted concentration of half-maximal effect.

SMILES	A549 tox	Pin1 inh	Nrf2 block	Nrf2 ARE act
COc1ccc(CNC(=O)CCc2c(C)nc3nc(CNC(=O)OC(C)(C)C)nn3c2C)cc1	-5%	-7%	-12%	-1%
COc1cc(NS(=O)(=O)c2ccc(C)cc2C)cc(OC)c1OC	-21%	?	10µM*	0%
COC(=O)c1sccc1NC(=O)c1ccco1	1%	14%	-1%	11µM*
Cn1nnnc1Sc1ncnc2scc(-c3ccc(C#N)cc3)c12	?	1%	16µM*	-2%
O=C(NNC(=O)c1ccccc1Cl)c1ccccc1Cl	-9%	5%	4%	0%
c1ccc(-c2nc(-c3ccco3)cs2)nc1	1%	36%	?	13µM*
O=C(Cn1c(C(F)(F)F)nc2ccccc21)c1ccc(Cl)cc1	-12%[1.84 µM]	-1%	?	-1%
CC(=O)c1c(C)[nH]c(C(=O)OCC(=O)N2CCN(S(=O)(=O)c3ccc(C)cc3C)CC2)c1C	-14%	?	?	-1%
O=C1C=C(N(CCO)Cc2ccccc2)c2ccccc2C1=O	23µM*	0%	21µM*	-3%
N#Cc1nc(Nc2cc(F)cc(F)c2)c2ncn(CCCO)c2n1	-5%	36%	14%	.
OC(c1ccccc1)(C1CCCCC1)C(CN1CCOCC1)c1ccccc1 (stereo not given)	11%	?	-13%	5%
O=C(CCn1nc(-c2ccccc2)c2ccccc2c1=O)Nc1ccccc1	-7%	-5%	-15%	1%
COc1cc(C)c(Br)cc1S(=O)(=O)NCc1ccccc1	1%	10%	-12%	0%
COc1ccc(NC(=O)CSc2nc3sc(C)cc3c(=O)n2C)c(OC)c1	-11%	4%	18µM*	-1%
COc1cc(NC(=O)c2ccccc2Cl)ccc1NC(=O)c1cccs1	6%	-5%	?	3%
COc1cc(C2Nc3ccccc3-c3cc(C)nn32)ccc1O (stereo not given)	8%	-4%	28%	5%
CC(NC(=O)COC(=O)CCc1ccccc1)c1ccccc1 (stereo not given)	23µM*	-1%	?	0%
COc1cc(NC(=O)C2CCN(S(=O)(=O)c3c(C)noc3/C=C/c3cccs3)CC2)cc(OC)c1	-2%	60%	7%	8%
Cn1nnnc1Sc1ncnc2scc(-c3ccc(-c4ccccc4)cc3)c12	-5%	23%	14%	?
Cc1ccc(S(=O)(=O)Nc2ccc3ccccc3c2)cc1	7%	0%	-3%	6%
Nc1nc(NCc2ccco2)nc(N2CCOCC2)c1[N+](=O)[O-]	-8%	8%	?	?
CCNc1nc(NC(C)C)nc(N(C#N)CCOc2ccc(Cl)cc2Cl)n1	.	0%	9.2µM*	4%
Cc1ccccc1N1CCN(c2ncnc3c2cnn3Cc2ccc(Cl)cc2)CC1	-6%	5%	18µM*	8%
COc1ccc(C(=O)NCCNc2nc3c(C)cccc3cc2C#N)cc1	0%	2%	?	3%
O=C(CSc1ccc(Cl)cc1)N/N=C/c1ccc([N+](=O)[O-])o1	?	-1%	23µM*	5%
SMILES	A549 tox	Pin1 inh	Nrf2 block	Nrf2 ARE act
O=C(/C=C/c1ccccc1)NC(=S)Nc1ccc(N2CCOCC2)cc1	-1%	-7%	?	4%
O=C(Nc1nc(-c2ccc(Cl)s2)cs1)c1ccncc1	-1%	3%	?	18%
CCOC(=O)c1cc(C)n(CC2CCC(C(=O)Nc3ccccc3OC)CC2)c1C (stereo not given)	-2%	8%	?	0%
O=S(=O)(Nc1cc(Cl)ccc1-n1cncn1)c1cc(Br)ccc1Br	?	0%	13µM*	0%
O=C(c1ccc(CSc2nc3ccncc3n2Cc2ccc(F)cc2)cc1)N1CCCCCC1	-4%	3%	18µM*	-1%
CCc1ccccc1S(=O)(=O)Cc1ccc(C(=O)NCCc2ccc(Cl)cc2)o1	?	13%	23µM*	3%
CC(=O)Nc1nc2c(F)cccc2s1	-1%	-4%	?	0%
COc1cccc(N2CCN(Cc3cc(=O)oc4cc(C)ccc34)CC2)c1	4%	10%	-8%	3%
Cc1ccc(C)c(NC(=O)C(=O)NCCc2csc(-c3cccc(F)c3)n2)c1	9%	-5%	.	-1%
N#C/C(=C/c1ccc(Sc2nc3ccccc3[nH]2)o1)c1cccc(F)c1	26µM*	15%	21µM*	18%
COc1cc(C(=O)Nc2sc(C)c(C)c2C(=O)O)cc(OC)c1OC	0%	-1%	-26%	7%
O=c1[nH]nc(SCCS(=O)(=O)c2ccc(F)cc2)n1-c1ccc2c(c1)OCCO2	-12%	-1%	14%	13µM*
CCCCn1nc(NC(=O)c2cccs2)c2cc3ccccc3nc21	-18%	11%	12µM*	0%
COc1ccc(C=NNC(=S)NN=Cc2ccc(OC)c(OC)c2)cc1OC	4%	-12%	15µM*	12%
O=C(CNc1cccc(S(=O)(=O)N2CCCC2)c1)Nc1ccc(C(F)(F)F)cc1	-12%	-2%	23µM*	0%
CC(C)c1ccc(OCC(=O)NCC(c2ccc(Cl)cc2)N2CCOCC2)cc1 (stereo not given)	14%	0%	-26%	5%
Cc1ccc(Cn2c(SCc3ccc(C(=O)NC4CCCCC4)cc3)nc3ccncc32)cc1	-16%	43%	21µM*	4%
Cc1nc2nc(-c3ccc(Cl)cc3Cl)nn2c(C)c1CCC(=O)Nc1ccc(F)cc1	2%	2%	?	-2%
CCOC(=O)c1cc(-c2ccccc2)sc1NC(=O)COC(=O)c1cccc(S(N)(=O)=O)c1	-3%	0%	-19%	1%
N#Cc1nc(Nc2cccc(Br)c2)nc(NC2CCCC2)n1	?	69%	?	.
COC(=O)c1ccc(NS(=O)(=O)c2cc3c4c(c2)CCC(=O)N4CCC3)cc1	0%	-1%	23µM*	5%
Cc1ccc(SCC(CC(C)C)N2CCN(C)CCC2=O)cc1 (stereo not given)	-5%	-4%	?	.
COc1ccc(Br)cc1S(=O)(=O)N1CCN(S(=O)(=O)c2ccc3c(c2)OCCO3)CC1	-1%	14%	?	.
CC(=O)N1CCc2c(sc(NC(=O)c3ccc([N+](=O)[O-])o3)c2C#N)C1	21µM*	?	26µM*	?
